Screening results as filed in PubChem.
This is a sample that favours compounds with a hit; in the whole collection about 1.7% have one here.
RecA splice inh: Mtb RecA intein splicing inhibition; P9WHJ3; cell-free RecA intein splicing, fluorescence; inhibition, % (no concentration beside the values); actives 0.75% (n = 290,000); AID 2221; in the data active = inhibition above about 30%; inconclusive = no clear call, values can overlap the other calls;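 note: 0% = vehicle wells and 100% = reference inhibitor control wells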
Mtb bLac sens: beta-lactam sensitization of Mtb H37Rv. actives 0.27% (n = 330,000). AID 434955. inhibition, % at 25 µM. M. tuberculosis H37Rv growth with meropenem, percent inhibition; call rule not given here;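 note: growth measured after seven days incubation then overnight dye step; 0% = bacteria only wells and 100% = bacteria with antibiotic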
PfHsp40 yeast: compounds rescuing yeast from Plasmodium falciparum HSP40 toxicity; growth rescue, % at 12.5 µM; S. cerevisiae expressing PfHsp40, growth rescue, ATP luminescence; actives 0.68% (n = 340,000); in the data active = growth rescue above about 28%, passing the limit was not always enough; inconclusive = no clear call, values can overlap the other calls;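 note: yeast W303a lacking pdr1 and pdr3 grown in galactose medium; growth measured after three days at 30 °C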
CCHF vOTU inh: CCHFV vOTU protease inhibition; AID 651958; actives 0.55% (n = 370,000); Pep-AMC fluorescence; inhibition, % at 11.5 µM; in the data active = inhibition above about 30%; note: 0% = vehicle wells with enzyme and 100% = no enzyme wells
Mtb hypoxia inh: Mtb hypoxia fluorescent reporter inhibition; M. tuberculosis hypoxia-regulated fluorescent reporter, fluorescence; fluorescence inhibition, % (concentration not given with the values); actives 0.1% (n = 300,000); AID 1159583; in the data active = fluorescence inhibition mostly above about 23%, no sharp cut-off; inactive = mostly below about 17%
Numbers without * were called inactive; ? = inconclusive; · = no result shown.

SMILES | RecA splice inh | Mtb bLac sens | PfHsp40 yeast | CCHF vOTU inh | Mtb hypoxia inh
CCCCCCn1c(=O)c(C(=O)Nc2ncccc2C)c(O)c2ccccc21 | 8 | 100 | 145* | 8 | ·
COc1ccc(C=NNC(=O)c2ccc(-n3cnnn3)cc2)cc1 | · | · | · | · | 8
O=C1CCCc2c1ccc1ccccc21 | · | · | 29* | -2 | 9
Cc1cc(C)cc(OC(C)c2ccnc3nc(N=CN(C)C)nn23)c1 (stereo unspecified) | · | · | · | · | 7
Cc1nc(-c2ccc(S(=O)(=O)Nc3ccc(Br)cc3Cl)s2)cs1 | 6 | 7 | 26* | 6 | -9
COC(=O)C1=C(c2ccc(-c3ccccc3)c(F)c2)CC2CCC1N2C(=O)NC1Cc2ccccc2C1 (stereo unspecified) | · | · | · | · | 6
CSCCC1NC(=O)N(CC(=O)N2CCc3ccccc3C2)C1=O (stereo unspecified) | · | -3 | 50* | 18 | -2
CC(C)C[C@@H](CN1CCC[C@@H]1CN1C(=S)NC[C@@H]1Cc1ccc(O)cc1)N1C[C@H](Cc2ccc(O)cc2)N(CC2CCCCC2)C1=S | · | · | · | 17 | ·
O=C(O)COc1c(Cl)cc(C=C2NC(=O)NC2=O)cc1Br | · | · | · | · | 1
N#CCCN(C(=O)CON=Cc1cccc([N+](=O)[O-])c1)c1ccccc1 | · | · | · | · | 15
COc1ccc(CC2CN3C(=NCC3Cc3ccc(O)cc3)N2CCNC(=O)c2ccc(C)c(Br)c2)cc1 (stereo unspecified) | · | · | · | · | -13
Nc1nc(Cn2nnc(-c3ccccc3F)n2)nc(N2CCOCC2)n1 | 0 | -2 | 40* | 7 | ·
N#Cc1c(-c2ccccc2)nc(SCC(=O)N(c2ccccc2)c2ccccc2)[nH]c1=O | 16 | 6 | 0 | 14 | -3
CCOc1ccccc1NC(=O)CC1Nc2ccccc2NC1=O (stereo unspecified) | 4 | -1 | 2 | 8 | ·
COc1ccc(NC(=O)C(C)N=C2NS(=O)(=O)c3ccccc32)cc1S(N)(=O)=O (stereo unspecified) | · | -7 | -1 | -6 | 26*
Cc1cccc(C)c1NS(=O)(=O)c1ccc(-c2cnc(C3CC3)o2)cc1 | 9 | -3 | 283* | 10 | 13
O=C(O)CSc1nc(-c2ccc(Cl)cc2)nc2c1oc1ccccc12 | 3 | -3 | 348* | 9 | -2
CC(C)C(CO)N(Cc1cccc(F)c1)c1nc(Nc2cccc(Cl)c2)c2ncn(C(C)C)c2n1 (stereo unspecified) | · | · | · | · | 15
Oc1c(Cl)cc(Cl)c2c1NCCC2 | -5 | · | 87* | 0 | ·
COC(=O)C(Cc1ccccc1)N(Cc1ccccc1)S(=O)(=O)N(Cc1ccccc1)C(Cc1ccccc1)C(=O)OC (stereo unspecified) | · | · | · | · | 7
O=C(O)c1ccc(CSc2nnc(-c3ccncc3)n2CC2CCCO2)cc1 (stereo unspecified) | -1 | -13 | -1 | -9 | 2
CCN(C(=O)c1cnc2scc(C)n2c1=O)c1ccccc1C | -1 | 1 | 40* | -3 | 10
Cc1cc(C)n(-c2ccc(N3CCOCC3)nn2)n1 | -1 | 2 | 36* | 1 | 11
CC(C)(C)NC(=O)C(=O)NN=Cc1ccc(Br)cc1 | · | · | · | · | 4
Cc1cc(C=Nn2cnnc2)c(C)n1-c1ccc(C(=O)O)cc1 | · | · | · | · | -11
SMILES | RecA splice inh | Mtb bLac sens | PfHsp40 yeast | CCHF vOTU inh | Mtb hypoxia inh
COCCCNc1oc(-c2ccccc2F)nc1C#N | 0 | 3 | 34* | -68 | ·
COCCN1C(=O)C(=O)C(=C(O)c2ccc3c(c2)OCCO3)C1c1ccc(C(=O)OC)cc1 (stereo unspecified) | · | · | · | · | 0
Cc1[nH]n(-c2ccccc2)c(=O)c1C(c1ccccc1[N+](=O)[O-])C(C#N)C#N (stereo unspecified) | 64* | -5 | 1 | 3 | 5
C=CCn1c(-c2cc(-c3ccc(C)cc3)nc3ccccc23)n[nH]c1=S | 9 | 30 | 414* | 8 | -20
Cc1cccc(Sc2c(C=O)c3ccccc3n2C)c1 | 30* | 4 | 9 | -11 | 3
CCCCn1c(=O)c(C(=O)Nc2ncccc2C)c(O)c2ccccc21 | · | 100 | ? | 17 | -1
N#Cc1ccc(C23OCCN2CCn2nc4ccccc4c23)cc1 (stereo unspecified) | · | -2 | 0 | -5 | -2
O=C(Nc1cccc(NC(=O)c2cccs2)c1)c1ccc(Br)cc1 | 0 | -20 | 1 | 12 | ·
Cc1ccc(S(=O)(=O)NC(=O)NCc2ccc3c(c2)OCO3)cc1 | -3 | ? | 55* | 8 | 2
Cc1cccnc1Nc1nc(-c2ccccn2)cs1 | 0 | 99 | 77* | 8 | ·
CCOc1ccccc1NC(=O)CC1Nc2cc(C)c(C)cc2NC1=O (stereo unspecified) | -7 | 2 | 49* | 3 | 4
